Source: PubChem BioAssay (NCI)
The panel holds about 79,000 compounds, 15% with a hit somewhere; the sample as a whole holds those more often. Values without a mark were called inactive. Calls of active or inactive are those of the source. No stated cut-off is given here; in the data, active means growth inhibition above about 70%; inactive means the rest.

Test: NCI Yeast Anticancer Drug Screen. Data for the rad50EPP+ strain (AID 151);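 further: 0% = growth of vehicle-treated control cultures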
Conditions: S. cerevisiae rad50 mutant strain, stronger effect = higher value
Procedure: Growth inhibition of yeast strains with defined genetic alterations is measured as a screen for potential anti-cancer activity. Selected strains with alterations in DNA damage repair or cell cycle control were exposed to compounds and growth inhibition was measured relative to vehicle treated controls. The strain used in this assay is rad50EPP+

Brc1ccccc1-c1ncc(-c2ccccc2)o1
growth inhibition (at 1.2 µM): -14%
growth inhibition (at 3.7 µM): 10%
growth inhibition (at 11.0 µM): -1%
growth inhibition (at 33.0 µM): 38%
growth inhibition (at 100.0 µM): 62%

O=C1CSC(c2cccc(Cl)c2)N1c1ccc(-c2ccc(-n3c(-c4ccccc4)nc4ccccc4c3=O)cc2)cc1 (stereo not given)
growth inhibition (at 1.2 µM): -1%
growth inhibition (at 3.7 µM): 4%
growth inhibition (at 11.0 µM): 8%
growth inhibition (at 33.0 µM): 9%
growth inhibition (at 100.0 µM): -4%

Cc1cccc2c1nc1ccc(Cl)cc1[n+]2C
growth inhibition (at 1.2 µM): -4%
growth inhibition (at 3.7 µM): 4%
growth inhibition (at 11.0 µM): 64%
growth inhibition (at 33.0 µM): 93% (active)
growth inhibition (at 100.0 µM): 95% (active)

CC(C)OC(=O)Nc1ccc2nc(-c3cscn3)[nH]c2c1
growth inhibition (at 1.2 µM): 9%
growth inhibition (at 3.7 µM): 16%
growth inhibition (at 11.0 µM): 23%
growth inhibition (at 33.0 µM): 31%
growth inhibition (at 100.0 µM): 44%

O=C(O)CNC(=S)Nc1ccccc1
growth inhibition (at 1.2 µM): -86%
growth inhibition (at 3.7 µM): -35%
growth inhibition (at 11.0 µM): -74%
growth inhibition (at 33.0 µM): -40%
growth inhibition (at 100.0 µM): 56%

CCc1c(Cl)c(C)cc(O)c1Cl
growth inhibition (at 1.2 µM): -27%
growth inhibition (at 3.7 µM): -13%
growth inhibition (at 11.0 µM): 8%
growth inhibition (at 33.0 µM): 42%
growth inhibition (at 100.0 µM): 89% (active)

COc1ccc(C2C3=C(COC3=O)OC(C)(C)Oc3cc4c(cc32)OCO4)cc1OC (stereo not given)
growth inhibition (at 1.2 µM): 5%
growth inhibition (at 3.7 µM): 4%
growth inhibition (at 11.0 µM): 4%
growth inhibition (at 33.0 µM): 4%
growth inhibition (at 100.0 µM): 12%

NC(=O)C(=O)NNc1ccccc1
growth inhibition (at 1.2 µM): 9%
growth inhibition (at 3.7 µM): 29%
growth inhibition (at 11.0 µM): 60%
growth inhibition (at 33.0 µM): 85% (active)
growth inhibition (at 100.0 µM): 96% (active)
